Laboratory results published in PubChem BioAssay (NCATS).
Several values for one entry are separate records, joined by “and”; a condition that tells them apart may be missing. Identical values can stand only once. Results filed as inconclusive are left out. Activity calls are given as the source filed them. Calls come from the whole dose curve; as a rule, active = well fitted curve in the direction sought with a large enough effect; inconclusive = small, poorly fitted or top-dose-only effect, or another doubt; inactive = no such curve, though single readings can be large; an effect the other way counts as inactive or inconclusive.

Assays:
[1] = biological target: Cellular tumor antigen p53 (Homo sapiens) (UniProt P04637); test: Primary qHTS for small molecule compounds that upregulate eGFP-tagged delta133p53alpha (in N-terminal) cells. (AID 2060322); conditions: NCI-H358 eGFP-delta133p53alpha fluorescence, 24 h; activation: stronger effect = higher value; note: nearly all actives have a fitted effect of over 75% in size; note: potency is the fitted concentration of half-maximal effect;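 for activation: 0% = DMSO vehicle and 100% = reference activator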
Cellular tumor antigen p53 (Homo sapiens), sequence (P04637 whole entry, looked up): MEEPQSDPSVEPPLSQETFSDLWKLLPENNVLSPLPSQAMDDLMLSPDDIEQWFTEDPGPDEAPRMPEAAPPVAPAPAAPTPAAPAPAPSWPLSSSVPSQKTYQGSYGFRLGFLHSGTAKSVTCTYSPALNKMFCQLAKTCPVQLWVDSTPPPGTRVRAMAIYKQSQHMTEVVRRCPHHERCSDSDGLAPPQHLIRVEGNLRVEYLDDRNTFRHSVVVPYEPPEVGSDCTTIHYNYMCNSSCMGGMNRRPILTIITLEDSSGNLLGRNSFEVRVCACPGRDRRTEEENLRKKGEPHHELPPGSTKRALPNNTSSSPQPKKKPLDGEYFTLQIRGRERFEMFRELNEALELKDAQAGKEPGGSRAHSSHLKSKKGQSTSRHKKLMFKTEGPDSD
Procedure, shortened: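 NCI-H358 cells pre-induced 24 h with 10 ng/ml doxycycline to express N-terminal eGFP-delta133p53alpha, then dosed 24 h at 37C without doxycycline; fixed, Hoechst-stained, GFP intensity by laser scanning cytometry, normalized to DMSO (0%) and 57.5 uM 5-azacytidine (100%).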

[2] = biological target: Aldehyde dehydrogenase, mitochondrial (Homo sapiens) (UniProt P05091); test: qHTS for Inhibitors of the Aldehyde Dehydrogenase Family (ALDH2) Primary screen (AID 2061308); conditions: ALDH2 enzyme inhibition qHTS, 1536-well; series mostly up to 56 µM;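 note: plate controls were vehicle for no effect and reference inhibitor for full effect; nearly all actives have a fitted effect of over 55% in size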
[3] = biological target: Retinaldehyde dehydrogenase 3 (Homo sapiens) (UniProt P47895); test: qHTS for Inhibitors of the Aldehyde Dehydrogenase Family (ALDH1A3) Validation screen (AID 2061312); conditions: ALDH1A3 enzyme inhibition qHTS validation, fluorescence; series mostly up to 84.7 µM; note: nearly all actives have a fitted effect of over 45% in size; note: potency is the fitted concentration of half-maximal effect
[4] = biological target: Retinaldehyde dehydrogenase 3 (Homo sapiens) (UniProt P47895); test: qHTS for Inhibitors of the Aldehyde Dehydrogenase Family (ALDH1A3) Primary screen (AID 2061315); conditions: ALDH inhibition qHTS; series mostly up to 56 µM;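 note: plate controls were DMSO vehicle for no effect and reference inhibitor for full effect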

CCCC1(c2ccccc2)NC(=O)N(CC(=O)N(C)Cc2c(F)cccc2Cl)C1=O (configuration not stated)
inactive: activation [1] 4.3% | Potency [2] | Potency [3] | Potency [4]

CC(=O)[C@H]1CC[C@H]2[C@@H]3C=CC4=CC(=O)CC[C@@]4(C)[C@@H]3CC[C@]12C
inactive: activation [1] -8.47% and 12.4% | Potency [2] | Potency [3] | Potency [4]

CC(C)CCNC(=O)c1ccc2c(c1)nc(Nc1n[nH]c3ccc(-c4ccccc4OC(F)(F)F)cc13)n2C1CCC(O)CC1 (configuration not stated)
inactive: activation [1] 6.21% | Potency [2] | Potency [3] | Potency [4]

Cc1cc(C)nc(SCC(=O)Nc2ncc(Cc3cccc4ccccc34)s2)n1
inactive: activation [1] -8.11% | Potency [2] | Potency [3] | Potency [4]

O=C(Nc1ccccc1)Nc1ccc(-c2ccc(C(=O)C3CCCC3C(=O)O)cc2)cc1 (configuration not stated)
inactive: activation [1] -6.21% | Potency [2] | Potency [3] | Potency [4]

COc1cc2ncnc(Oc3ccc(CC(=O)Nc4cnn(C(C)C)c4)cc3)c2cc1OC
inactive: activation [1] 4.77% | Potency [2] | Potency [3] | Potency [4]

C[C@]12CC[C@@H]3c4ccc(OC(=O)c5ccccc5)cc4CC[C@H]3[C@@H]1CC[C@@H]2O
inactive: activation [1] 14.3% | Potency [2] | Potency [3] | Potency [4]

COc1ccccc1Oc1ccc(N(Cc2cccnc2)S(=O)(=O)CC(F)(F)F)cc1
inactive: activation [1] -6.21% | Potency [2] | Potency [3] | Potency [4]

Cc1nc2cc(-c3cc(F)cc(C#N)c3)ccc2s1
inactive: activation [1] -1.91% | Potency [2] | Potency [3] | Potency [4]

O=C(NCCN1CCC(n2c(=O)[nH]c3ccccc32)CC1)c1ccc2ccccc2c1
inactive: activation [1] -1.43% | Potency [2] | Potency [3] | Potency [4]

O=S(=O)(Nc1ccccc1N1CCCCC1)c1ccc(Cl)s1
inactive: activation [1] -11.9% | Potency [2] | Potency [3] | Potency [4]

CNS(=O)(=O)CC1CCC(N(C)c2ncnc3[nH]ccc23)CC1 (configuration not stated)
inactive: activation [1] -0.477% | Potency [2] | Potency [3] | Potency [4]

O=C(Nc1ccc(-n2nc(C(F)(F)F)cc2C(F)(F)F)cc1)c1ccncc1F
inactive: activation [1] -5.25% | Potency [2] | Potency [3] | Potency [4]

CCCCc1ccc(C(=O)Nc2cc(-c3ccc(Cl)cc3)nn2-c2ccc(Cl)cc2)cc1
inactive: activation [1] 6.68% | Potency [2] | Potency [3] | Potency [4]

COc1ccc(N2CCOCC2)c2sc(NC(=O)N3CCC(C)(O)CC3)nc12
inactive: activation [1] -5.25% | Potency [2] | Potency [3] | Potency [4]

O=C(COc1ccc(Cl)cc1)NC1CCC(NC(=O)COc2ccc(Cl)cc2)CC1 (configuration not stated)
inactive: activation [1] -5.25% | Potency [2] | Potency [3] | Potency [4]

O=C(Nc1ccc(N2CCC(C(=O)N3CCOCC3)CC2)cc1)c1cnc(Oc2ccccc2)nc1
inactive: activation [1] -2.39% | Potency [2] | Potency [3] | Potency [4]

CNCCCC1(c2ccccc2)OC(C)(C)c2ccccc21 (configuration not stated)
inactive: activation [1] -11.9% | Potency [2] | Potency [3] | Potency [4]

CC(C)N(CCCCOCC(=O)NS(C)(=O)=O)c1cnc(-c2ccccc2)c(-c2ccccc2)n1
inactive: activation [1] -4.77% | Potency [2] | Potency [3] | Potency [4]

CN(C)c1ccnc2sc3c(=O)n(N4CCCCCC4)cnc3c12
inactive: activation [1] -18.1% | Potency [2] | Potency [3] | Potency [4]

CN(C)S(=O)(=O)c1ccc(NC(=S)N2CCC(C(O)(c3ccccc3)c3ccccc3)CC2)cc1
inactive: activation [1] -6.68% | Potency [2] | Potency [3] | Potency [4]

CCCN1CCC[C@@H](c2cccc(S(C)(=O)=O)c2)C1
inactive: activation [1] -7.64% | Potency [2] | Potency [3] | Potency [4]

CNC(=O)COC(=O)NCCC1CCN(c2cccc(C)n2)CC1
inactive: activation [1] 6.21% | Potency [2] | Potency [3] | Potency [4]

CCCCCCOc1cc2c(cc1N(C)c1ncc(C(=O)O)cn1)C(C)(C)CCC2(C)C
inactive: activation [1] -3.82% | Potency [2] | Potency [3] | Potency [4]

CCn1c2ccccc2c2cc(CNC)ccc21
inactive: activation [1] 12.4% | Potency [2] | Potency [3] | Potency [4]

Cc1cc(CN)cc(C)c1NC(=O)c1ccc(-c2cc(Cl)ccc2Cl)o1
inactive: activation [1] 6.68% | Potency [2] | Potency [3] | Potency [4]

CC(=O)NCC(=O)N1C2CCC1c1cc(Nc3ncc(C(F)(F)F)c(NC4CCC4)n3)ccc12 (configuration not stated)
inactive: Potency [2] | Potency [3] | Potency [4]
active: Potency [1] 3.79 µM

CCO[C@H]1CN(C2CCC(O)(c3ccc4c(c3)OCO4)CC2)C[C@@H]1NC(=O)CNC(=O)c1cccc(C(F)(F)F)c1 (some centres not stated)
inactive: activation [1] 10.5% | Potency [2] | Potency [3] | Potency [4]

CCN1C[C@H](C)n2c(c(O)c3c(=O)n(Cc4ccc(F)c(Cl)c4)nc(C(=O)NC)c32)C1=O
inactive: activation [1] -11.2% and 13.4% and -6.68% | Potency [2] | Potency [3] | Potency [4]

COc1ccc(C#Cc2ccc(C(=O)N3CCC[C@@H](CO)C3)cc2)cc1
inactive: activation [1] -13.8% | Potency [2] | Potency [3] | Potency [4]

c1cc(OCCCN2CCCCC2)ccc1CN1CCCCC1
inactive: activation [1] 5.25% | Potency [2] | Potency [3] | Potency [4]

CC(C)(CO)c1cc2cc(NC(=O)C3(c4ccc5c(c4)OC(F)(F)O5)CC3)c(F)cc2n1CC(O)CO (configuration not stated)
inactive: activation [1] 17.7% | Potency [2] | Potency [3] | Potency [4]

CN(C)C(=O)C(O)C(Cc1ccccc1)NC(=O)c1cc2cc(Cl)ccc2[nH]1 (configuration not stated)
inactive: activation [1] -1.43% | Potency [2] | Potency [3] | Potency [4]

OCC(O)CN1CCN(c2ccccc2)CC1 (configuration not stated)
inactive: activation [1] -0.837% and 0.955% | Potency [2] | Potency [3] | Potency [4]

CC(=O)c1ccc2c(c1)[C@H](NC(=O)c1ccc(F)c(Cl)c1)[C@H](O)C(C)(C)O2
inactive: activation [1] 7.16% | Potency [2] | Potency [3] | Potency [4]

CS(=O)(=O)c1ccc([C@@H](O)[C@@H](CF)NC(=O)C(Cl)Cl)cc1
inactive: activation [1] -2.82% and -2.86% | Potency [2] | Potency [3] | Potency [4]

O=C(Nc1ccccc1)c1ccc(Nc2nnc(-c3ccc(O)cc3)c3ccccc23)cc1
inactive: activation [1] 2.39% | Potency [2] | Potency [3] | Potency [4]

Cc1cc(-c2nc(-c3ccc(OC(F)(F)F)cc3)no2)nn1Cc1ccnc(N2CCN(C3CC3)CC2)c1
inactive: activation [1] -0.955% | Potency [2] | Potency [3] | Potency [4]

O=C(O)c1cc(-c2ccccc2)nc2ccccc12
inactive: activation [1] -7.34% and -10% and -1.43% | Potency [2] | Potency [3] | Potency [4]

NCc1c[nH]c(=S)n1[C@@H]1CCc2c(F)cc(F)cc2C1
inactive: activation [1] 0% | Potency [2] | Potency [3] | Potency [4]

COc1cc(-c2cn(C3CCc4c(F)cccc4N(CC(F)(F)F)C3=O)nn2)ccc1-n1cnc(C)c1 (configuration not stated)
inactive: activation [1] 6.68% | Potency [2] | Potency [3] | Potency [4]

CCCCNc1ccc(-c2ccc(CN3CCOCC3)cn2)c(NC2CCC(O)CC2)c1 (configuration not stated)
inactive: activation [1] 1.91% | Potency [2] | Potency [3] | Potency [4]

Cc1oc2ccccc2c1CNC(=O)NCc1cccs1
inactive: activation [1] -8.59% | Potency [2] | Potency [3] | Potency [4]

O=c1cc(OCc2ccc(F)cc2)ccn1-c1ccc(OCCN2CCCC2)cc1
inactive: activation [1] -0.955% | Potency [2] | Potency [3] | Potency [4]

CC[C@H]1OC(=O)[C@H](C)[C@@H](O[C@H]2C[C@@](C)(OC)[C@@H](O)[C@H](C)O2)C(C)[C@@H](O[C@@H]2O[C@H](C)C[C@H](N(C)C)[C@H]2O)[C@](C)(O)C[C@@H](C)CN(C)[C@H](C)[C@@H](O)[C@]1(C)O (some centres not stated)
inactive: activation [1] -5.73% | Potency [2] | Potency [3] | Potency [4]

c1ccc(-c2ncc(CN3CCN(c4ncccn4)CC3)[nH]2)cc1
inactive: activation [1] -2.39% | Potency [2] | Potency [3] | Potency [4]

CN1CCC(Nc2nc(Nc3ccc(Oc4ccccc4)cc3)c3c(=O)[nH]cc(Br)c3n2)CC1
inactive: Potency [2] | Potency [3] | Potency [4]
active: Potency [1] 10.7 µM

CC1(C)CC(NC(=O)C(=O)Nc2ccc(Cl)cc2)CC(C)(C)N1
inactive: activation [1] 8.11% | Potency [2] | Potency [3] | Potency [4]

Cn1c(=O)cc(N2CCCC(N)C2)n(Cc2ccccc2C#N)c1=O (configuration not stated)
inactive: activation [1] 0% | Potency [2] | Potency [3] | Potency [4]

COc1cc(Nc2nc3ccccc3nc2NS(=O)(=O)c2ccc(NC(=O)c3ccc(OC)c(C)c3)cc2)cc(OC)c1
inactive: activation [1] -18.6% | Potency [2] | Potency [3] | Potency [4]

C(#Cc1cccc(CN2CCOCC2)c1)CCN1CCCCC1
active: Potency [3] 20 µM
inactive: activation [1] -4.3% | Potency [2] | Potency [4]

O=C(O)c1ccccc1NC(=O)N1CCC(c2ccccc2C(F)(F)F)CC1
inactive: activation [1] -3.34% | Potency [2] | Potency [3] | Potency [4]

O=S(=O)(Nc1cc(Cl)c(Oc2cnc3ccccc3c2)c(Cl)c1)c1ccc(Cl)cc1Cl
inactive: activation [1] -4.77% | Potency [2] | Potency [3] | Potency [4]

Nc1nc2c(c(N3CCNCC3)n1)CCC1=C2[C@@H]2CCCC[C@@H]2O1
inactive: activation [1] -18.1% | Potency [2] | Potency [3] | Potency [4]

Cc1ccc(C)c(OCCn2cc(C(=O)O)c3ccccc32)c1
inactive: activation [1] 7.16% | Potency [2] | Potency [3] | Potency [4]

O=C(COc1ccc(C(=O)c2ccccc2)cc1)NC1CCN(Cc2ccccc2)CC1
inactive: activation [1] -6.68% | Potency [2] | Potency [3] | Potency [4]

Cc1onc(-c2c(Cl)cccc2Cl)c1CC(=O)NCc1ccc(OCC(F)(F)F)nc1
inactive: activation [1] -9.07% | Potency [2] | Potency [3] | Potency [4]

O=C(NCCCc1ccccc1)C1CCC(CNS(=O)(=O)c2cccc3nsnc23)CC1 (configuration not stated)
inactive: activation [1] -3.34% | Potency [2] | Potency [3] | Potency [4]
